MEKK2wt PB1 HTS – raises or lowers MEK5 binding to wildtype human MEKK2 PB1 domain; Q9Y2U5; bead flow cytometry, Alexa488-MEK5 binding to MEKK2 WT; actives lie on both sides; binding response (% of control), % at 10 µM; hit rate 1.1% among 290,000; AID 1531; in the data active = binding response below about 67% or above about 130%
MEKK3 PB1 HTS – modulators (inhibitors or enhancers) of MEK5 binding to human MEKK3 PB1 domain. bead-based flow cytometry, Alexa488-MEK5 binding to MEKK3; actives lie on both sides; 0 = blocked by unlabeled MEK5, 100 = vehicle. binding response (% of control), % at 10 µM. hit rate 1.4% among 290,000;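 active = binding response more than 3 SD above or below the average of its plate-row segment, actives on both sides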;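 note: Alexa488 bead fluorescence after subtracting the streptavidin-only scavenger bead signal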
MEKK2mut PB1 HTS – signal of MEK5 binding to mutant human MEKK2 PB1 domain; bead flow cytometry, Alexa488-MEK5 binding to MEKK2 mutant; percent response, % at 10 µM; hit rate 0.35% among 290,000; in the data active = percent response above about 24%, passing the limit was not always enough
Beta2AR agonist – activates human beta-2 adrenergic receptor causing internalization | hit rate 0.43% among 340,000 | Am2.2-beta2AR cells, FAP receptor internalization, flow cytometry | response, % (test concentration not listed) | P07550 | AID 504454;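 active = response above a set limit, near 3 SD of response in nonfluorescent compounds, cut at about 42% in these data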
GRK2 aptamer HTS – human GRK2 inhibition via aptamer displacement; P25098; inhibition of aptamer binding, % at 10 µM; bead flow cytometry, FAM-aptamer displacement from GRK2; hit rate 0.59% among 330,000;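 active = inhibition of aptamer binding above 40%, roughly 3 SD of noise, on plates passing a quality check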;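 note: median bead fluorescence of bound FAM aptamer so fluorescent compounds give negative values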
Target sequence (P25098 whole entry, looked up): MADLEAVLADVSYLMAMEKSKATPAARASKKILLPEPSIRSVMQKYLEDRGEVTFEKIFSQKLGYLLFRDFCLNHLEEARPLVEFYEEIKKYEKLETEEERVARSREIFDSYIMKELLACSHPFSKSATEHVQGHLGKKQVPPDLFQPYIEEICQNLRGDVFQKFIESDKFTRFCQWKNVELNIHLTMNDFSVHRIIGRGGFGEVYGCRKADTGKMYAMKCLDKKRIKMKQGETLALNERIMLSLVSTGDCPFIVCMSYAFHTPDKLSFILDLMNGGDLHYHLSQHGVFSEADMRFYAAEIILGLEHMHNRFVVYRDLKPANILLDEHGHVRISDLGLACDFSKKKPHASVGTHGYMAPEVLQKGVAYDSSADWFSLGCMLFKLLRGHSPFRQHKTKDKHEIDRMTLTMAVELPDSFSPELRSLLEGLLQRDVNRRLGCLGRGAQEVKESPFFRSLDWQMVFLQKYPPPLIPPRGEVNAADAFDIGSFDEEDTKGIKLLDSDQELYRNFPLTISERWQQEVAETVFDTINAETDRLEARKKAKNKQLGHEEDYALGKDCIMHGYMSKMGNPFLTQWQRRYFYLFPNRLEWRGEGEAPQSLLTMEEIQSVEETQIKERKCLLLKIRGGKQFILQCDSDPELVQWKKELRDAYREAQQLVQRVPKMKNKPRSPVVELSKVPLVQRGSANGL
GRK2 CP1 – confirmation of human GRK2 inhibitors displacing RNA aptamer; bead-bound GRK2, FAM-aptamer displacement, flow cytometry; aptamer displacement, % at 10 µM; AID 504451; hit rate 4% among 2,000; shares compounds with GRK2 aptamer HTS;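 active = aptamer displacement above 40%, near three times the noise of non-fluorescent compounds, on plates passing quality checks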;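 note: negative values mostly reflect intrinsic compound fluorescence rather than true enhancement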
FAM quench CP1 – counter-screen for GRK2 aptamer inhibitors: fluorescent aptamer quenchers; 2,000 tested, under 10 active; Carboxyfluorescein RNA aptamer on beads, flow cytometry quenching; stronger effect = lower value; AID 504580; shares compounds with GRK2 aptamer HTS; fluorescence response (% of DMSO), % at 10 µM;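 active = compounds that quench the bead-bound fluorescent RNA probe, cutting fluorescence to under half of the solvent control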;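 note: counterscreen run without GRK2 so only probe quenching by compound is measured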
GRK2 confirm 2 – human GRK2 inhibition confirmation, cherry pick 2. shares compounds with GRK2 aptamer HTS. AID 504782. 360 tested, under 10 active. bead-bound GRK2, FAM-aptamer displacement, flow cytometry. inhibition of aptamer binding, % at 10 µM;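 active = inhibition of aptamer binding above 40%, about triple the noise seen with nonglowing compounds, on plates passing quality control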;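 note: negative values mostly come from compounds that fluoresce themselves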
FAM quench CP2 – aptamer fluorescence quenching in GRK2 counter-screen; shares compounds with GRK2 aptamer HTS; carboxyfluorescein RNA aptamer beads, flow cytometry quenching; stronger effect = lower value; fluorescence response vs DMSO, % at 10 µM; 360 tested, under 10 active; AID 588494;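 active = response vs DMSO under 50%, meaning signal dropped by over half, treated as fluorescence quencher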;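 note: labelled aptamer on streptavidin beads without GRK2 as a quench counter-screen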
A number is an active result; - = inactive; . = no result given. Only some compounds are listed: those with a hit (about 2.9% of all), similar ones and a draw of the others.

SMILES	MEKK2wt PB1 HTS	MEKK3 PB1 HTS	MEKK2mut PB1 HTS	Beta2AR agonist	GRK2 aptamer HTS	GRK2 CP1	FAM quench CP1	others
Cc1nc([N+](=O)[O-])cn1CC(=O)Nc1ccc(F)c(Cl)c1	-	-	-	-	51.0	-	-
COCCCn1c(SCC(=O)NCc2ccco2)nc2sc3c(c2c1=O)CCC3	-	-	-	-	-	.	.	GRK2 confirm 2=-;FAM quench CP2=-
CCCCC(=O)Nc1nnc(CCc2ccccc2)s1	-	-	-	-	99	-	-
COC(=O)C(Cc1ccccc1)NC(=O)c1ccc(C)cc1 (configuration not stated)	-	-	-	-	-	.	.
COc1ccc(C(=O)COC(=O)CCN2C(=O)C3CC=CCC3C2=O)c(OC)c1 (configuration not stated)	.	.	.	-	.	.	.
Cc1c(NS(=O)(=O)c2cccc(C(=O)NC(C)c3ccccc3)c2)c(=O)n(-c2ccccc2)n1C (configuration not stated)	.	.	.	-	.	-	-
CC(=O)N1N=C(N)SC12CCCC2	-	-	-	-	-	.	.
Cc1nn(-c2ccccc2)c2c1C(=O)N(Cc1ccccc1)C(=O)C(C)(C)C2	-	-	-	-	44.0	-	-
CCCCCC(=O)Nc1ccc(N2CCOCC2)c(S(=O)(=O)Nc2ccc(OC)cc2)c1	.	.	.	-	82.0	-	-
CCCCc1cc(=O)oc2c(C)c(OCC(=O)NCC3CCC(C(=O)O)CC3)ccc12 (configuration not stated)	-	-	-	-	-	.	.
CC1CCN(c2nc(CN3CCCCC3)nc3scc(-c4ccccc4)c23)CC1	-	-	-	-	-	-	-
COc1cc2cnc(-c3cccnc3)cc2cc1OC	.	.	.	-	-	.	.
Cc1c(NS(=O)(=O)c2cccc(C(=O)NCc3ccccc3Cl)c2)c(=O)n(-c2ccccc2)n1C	.	.	.	-	.	-	-
COCCNC(=O)C(c1ccc(C)o1)N(Cc1ccc(OC)cc1)C(=O)Cn1nnc2ccccc21 (configuration not stated)	-	-	-	-	44.0	-	-
CN(CC(=O)Nc1c(Cl)cccc1Cl)C(=O)CCc1nc2sc3c(c2c(=O)[nH]1)CCCC3	.	.	.	-	-	-	-
Cc1ccc(CNC(=O)COC(=O)Cn2nc(C)c([N+](=O)[O-])c2C)cc1	-	-	-	-	-	.	.
Cc1cccc(NC(=O)CCCCCN2C(=O)[C@@H]3Cc4ccccc4CN3C2=O)c1	-	-	-	-	-	-	-
COc1cc(/C=N/Nc2nc3ccccc3s2)cc([N+](=O)[O-])c1O	-	-	-	-	68.0	-	-
Cc1cccc(NC(=O)C2(c3cccs3)CCOCC2)c1	-	-	-	-	-	.	.
Cc1ccc(NC(=O)CNC(=O)C2CCCCC2)nc1	.	.	.	-	63.0	-	-
O=C(COc1ccc(Br)cc1)Nc1nc(-c2cccnc2)cs1	-	-	-	-	-	.	.
N#Cc1ccccc1S(=O)(=O)N1CCN(CC(O)COc2ccccc2F)CC1 (configuration not stated)	-	-	-	-	54.0	-	-
CC(=O)N1c2ccc(S(=O)(=O)NCC3CCC(C(=O)N4CC(C)CC(C)C4)CC3)cc2CC1C (configuration not stated)	-	-	-	-	-	.	.
CN(CCO)C(=O)c1c(NC(=O)c2ccccc2)sc2c1CCCC2	-	-	-	-	42.0	-	-
O=C(/C=C/c1ccc(Cl)cc1Cl)OCC(=O)N1CCCC1	.	.	.	-	-	.	.
SMILES	MEKK2wt PB1 HTS	MEKK3 PB1 HTS	MEKK2mut PB1 HTS	Beta2AR agonist	GRK2 aptamer HTS	GRK2 CP1	FAM quench CP1	others
Cc1ccc(S(=O)(=O)N2CCOCC2)cc1NC(=O)COC(=O)c1cnc(Cl)c(Cl)c1	.	.	.	-	.	.	.
CCOC(=O)c1cc(C#N)c(SCC(N)=O)[nH]c1=O	-	-	-	-	-	.	.
O=C(O)c1cccc(NC(=S)NC(NC(=O)c2cccc([N+](=O)[O-])c2)C(Cl)(Cl)Cl)c1 (configuration not stated)	-	-	-	-	-	.	.
O=C(NCc1ccccc1)c1cccc(NC(=O)C2CCC2)c1	.	.	.	-	.	-	-
Cc1ccc(S(=O)(=O)C2(C(=O)NC3CCCC3)CC2)cc1	-	-	-	-	-	.	.	GRK2 confirm 2=-;FAM quench CP2=-
Cc1nc2c(ccc3c2ccc2nc(C)sc23)s1	-	-	-	.	-	.	.	GRK2 confirm 2=-;FAM quench CP2=-
Cc1c(C(=O)N2CCN(c3ccccn3)CC2)cccc1[N+](=O)[O-]	-	-	-	-	-	-	-
O=C(NCc1ccccc1)c1cccc(NC(=O)C2CCCC2)c1	.	.	.	-	.	-	-
COc1ccc(CC(=O)NCc2ccc3c(c2)cc(C)n3C)cc1OC	-	-	-	-	-	-	-
Clc1cccc(CN2CCSCC2)c1	-	-	-	-	99.0	-	-
COc1ccc(CCNC(=O)CN2C(=O)COc3ccc(S(=O)(=O)N4CCOCC4)cc32)cc1OC	-	-	-	-	-	.	.
O=C(NC1CC1)c1cc(=S)[nH]c2ccccc12	.	.	.	-	-	-	-
O=C(CSc1nnc(CNC(=O)c2c(F)cccc2Cl)o1)Nc1ccccc1	.	.	.	-	-	.	.
CC(OC(=O)c1cccc(S(=O)(=O)N2CCCCC2)c1)C(=O)NC1CCCCC1C (configuration not stated)	-	-	-	-	-	.	.
COc1ccccc1N1CCN(C(=O)c2ccc(S(=O)(=O)N3CCCCCC3)cc2)CC1	-	-	-	-	-	-	-
COc1ccc(CCNC(=O)C2(C)CCC(=O)N2Cc2ccc(C)cc2)cc1OC (configuration not stated)	-	-	-	-	-	-	-
COc1cc(/C=C2\SC(=S)N(CC(=O)Nc3ccccn3)C2=O)cc(OC)c1OC	-	-	-	-	-	.	.
Cc1ccc(-c2cc(C(=O)N/N=C/c3ccco3)[nH]n2)cc1	.	.	.	-	87.0	-	-
NS(=O)(=O)c1ccc(CCNC(c2ccccc2)c2ccccc2)cc1	-	-	-	-	-	.	.

Screens as filed in PubChem.
